Source: paper PMC5540273 (PLoS ONE, 2017)

Experiments:
Settings in all cases: concentration: 1 μM, replicates: in singlicate; n = 1
[1] = tested on: T1, MLK1
T1 construct: gene MAP3K9

[2] = tested on: MLK2
[3] = tested on: MLK3
[4] = tested on: MRCKA
[5] = tested on: T2, MRCKB
T2 construct: gene CDC42BPB

[6] = tested on: MST1R
[7] = tested on: T3, MST1
T3 construct: gene STK4

[8] = tested on: T4, MST2
T4 construct: gene STK3

[9] = tested on: T5, MST3
T5 construct: gene STK24

[10] = tested on: MST4
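Note: KINOMEscan kinase panel screen.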

Row | Compound | %Inh [1] | %Inh [2] | %Inh [3] | %Inh [4] | %Inh [5] | %Inh [6] | %Inh [7] | %Inh [8] | %Inh [9] | %Inh [10]
1 | O=C(Nc1n[nH]c2cc(-c3ccoc3)ccc12)C1CC1 [SB-738481] | 0% | 0% | 6% | 1% | 0% | 0% | 0% | 25% | 0% | 0%
2 | COc1cc2c(cc1OCCN1CCNCC1)ncc1c3ccc(C#N)cc3[nH]c21 | 0% | 0% | 0% | 6% | 0% | 9% | 0% | 60% | 12% | 28%
3 | COc1cccc(NC(=O)NC2CCN(c3ccnc(Nc4cc(OC)c(OC)c(OC)c4)n3)C2)c1 (stereo not drawn) [GSK1379763] | 48% | 0% | 38% | 11% | 60% | 31% | 0% | 3% | 0% | 0%
4 | O=C(Nc1cccc(-c2nn3ncccc3c2-c2ccnc(Nc3ccccc3)n2)c1)c1c(F)cccc1F [GSK198271] | 0% | 0% | 11% | 69% | 88% | 15% | 47% | 100% | 12% | 0%
5 | O=c1[nH]cc(-c2ccc(N3CCOCC3)cc2)c2sc(-c3cn[nH]c3)cc12 [GSK2276055] | 0% | 0% | 0% | 0% | 0% | 31% | 0% | 32% | 29% | 0%
6 | Nc1ncc(-c2cccnc2)c2scc(-c3ccc4c(c3)CCN4C(=O)Cc3ccccc3)c12 [GSK683281] | 10% | 11% | 7% | 23% | 79% | 78% | 95.8% | 36% | 8% | 13%
7 | COc1cc(Nc2ncc3c(C)nc(-c4cc5ccccc5[nH]4)n3n2)cc(OC)c1OC [GW869516] | 93.8% | 89% | 87% | 4% | 7% | 0% | 0% | 29% | 0% | 0%
8 | COc1ccc(Nc2nccc(N3CCC(NC(=O)Nc4cccc(OC)c4)C3)n2)cc1 (stereo not drawn) [GSK1379742] | 0% | 0% | 25% | 11% | 0% | 9% | 0% | 31% | 0% | 0%
9 | CC(C)(C)c1ccc2nccc(Nc3cccc(O)c3)c2c1 [GW856795] | 0% | 3% | 0% | 0% | 0% | 32% | 0% | 18% | 0% | 0%
10 | Cl.Cl.NCC(NCc1ccc(-c2ccnc3[nH]ccc23)s1)c1ccccc1 (stereo not drawn) [GSK1321565] | 0% | 0% | 7% | 23% | 64% | 12% | 0% | 48% | 0% | 0%
11 | Cc1cccc(Nc2nc(N[C@H]3CCNC3)ncc2C(N)=O)c1.Cl [GSK2197149] | 92.9% | 4% | 86% | 0% | 0% | 0% | 43% | 0% | 31% | 36%
12 | O=C(Nc1cccc(-c2nn3ccccc3c2-c2ccnc(Nc3cccc(F)c3)n2)c1)c1c(F)ccc(F)c1Cl [GSK357952] | 0% | 31% | 39% | 9% | 1% | 50% | 25% | 0% | 4% | 0%
13 | COc1cccc(C(=O)Nc2cccc(Oc3ccc4nc(NC(=O)C5CC5)cn4n3)c2)c1 | 8% | 0% | 2% | 21% | 0% | 17% | 9% | 0% | 15% | 0%
14 | FC(F)(F)c1ccc(/C=C/c2cncnc2Nc2ccc3[nH]c(Cc4ccccc4)nc3c2)cc1 [GW709199] | 19% | 11% | 1% | 31% | 26% | 0% | 2% | 0% | 0% | 0%
15 | CC(=O)N1CCN(c2ccc(Nc3nccc(-c4sc(C(C)C)nc4-c4cccc(NS(=O)(=O)c5cccc(Cl)c5)c4)n3)cn2)CC1 [GSK1660437] | 33% | 33% | 46% | 0% | 0% | 15% | 4% | 0% | 6% | 1%
